KB-V1 cytotox: kills drug-selected multidrug resistant KB-V1 cells. KB-V1 MDR cells viability, CellTiter-Glo, 72 h. Potency, µM (top dose mostly 46.1 µM), most hits filed as cytotoxic. 400,000 tested, 3.4% active; also: nearly all actives have a fitted effect of over 60% in size
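In this primary screen, KB-V1 cells overexpressing P-gp are incubated with library compounds (lowest to highest concentration) for 72 h at 37 degrees C before a luminescent ATP viability read.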
KB-3-1 tox: kills parental KB-3-1 adenocarcinoma cells | KB-3-1 viability, CellTiter-Glo ATP luminescence, 72 h | AID 1347075 | Potency, µM (top dose mostly 46.1 µM), usual class: cytotoxic | 400,000 tested, 1.4% active; also: nearly all actives have a fitted effect of over 60% in size
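72 h, 37 °C compound treatment of KB-3-1 parental cells; CellTiter-Glo added, 10 min, luminescence read. Data corrected against DMSO-only plates and normalized before curve fitting.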
HT1080 IDH1KD tx: toxicity to HT-1080 IDH1 knockdown cells (counter line). Potency, µM (series often up to 46.1 µM), actives largely listed as cytotoxic. HT-1080 IDH1 knockdown viability, ATP luminescence, 48 h. 360,000 tested, 2% active. AID 686971
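CellTiter-Glo luminescence after 48 h compound exposure at 37 degrees C of IDH1-knockdown HT-1080 cells in 5% FBS RPMI. %Activity scaled between DMSO wells and cell-free media wells, with curves fitted and assigned curve classes.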
TDP1 cell noCPT: qHTS for Inhibitors of human tyrosyl-DNA phosphodiesterase 1 (TDP1): qHTS in cells in absence of CPT | Potency, µM (series often up to 46.2 µM), most hits filed as inhibitors | 420,000 tested, 15% active | DT40 Tdp1-/- hTDP1 cells, no CPT, ATP luminescence, 48 h; also: nearly all actives have a fitted effect of over 55% in size
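Readout: luminescence from CellTiter-Glo after 30 min in the dark at RT. Cells: DT40 Tdp1-/- with stable hTDP1, 400/well. Exposure: compounds alone, ≥48 hr, 37 °C.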
DT40 TDP1 CPT: growth inhibition of DT40 Tdp1-/-;hTDP1 cells with camptothecin (screen for TDP1 inhibitors) | chicken DT40 Tdp1-/-;hTDP1 cells + 20 nM CPT, ATP luminescence, 48 h | Potency, µM (doses to about 46.2 µM), actives largely listed as inhibitors | 420,000 tested, 12% active; also: nearly all actives have a fitted effect of over 55% in size
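Cell growth measured by CellTiter-Glo luminescence after a minimum 48 h, 37 C compound exposure with 20 nM CPT in Tdp1-knockout DT40 cells stably expressing hTDP1, seeded 400/well; qHTS titration format.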
HT1080NT lethal: kills 2HG-producing HT-1080-NT fibrosarcoma cells. 360,000 tested, 1.6% active. Potency, µM (series often up to 46.1 µM), actives largely listed as cytotoxic. HT-1080-NT fibrosarcoma viability, CellTiter-Glo ATP luminescence, 48 h. AID 686970;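 also: NT is the 2HG producing partner of a matched IDH1 knockdown line; nearly all actives have a fitted effect of over 55% in size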
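A 48-hour cytotoxicity screen used HT-1080-NT cells plated 2 hours before compound delivery. ATP-based CellTiter-Glo luminescence measured viability, normalized to DMSO and no-cell controls.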
Hits are given with their value; - = inactive; ? = inconclusive; . = no result shown; [ ] = remark or other dose. The list is not random: actives were taken first. Their share in the collection is about 19%. Calls follow the shape of the dose curve; as a rule, active = well fitted curve in the direction sought with a large enough effect; inconclusive = small, poorly fitted or top-dose-only effect, or another doubt; inactive = no such curve, though single readings can be large; an effect the other way counts as inactive or inconclusive.

SMILES | KB-V1 cytotox | KB-3-1 tox | HT1080 IDH1KD tx | TDP1 cell noCPT | DT40 TDP1 CPT | HT1080NT lethal
CC12c3ccccc3C(c3ccccc31)C1C(=O)N(c3ccncc3)C(=O)C12 (stereo unspecified) | - | - | - | 16µM | 16µM | -
CCCc1cc(=O)oc2cc(OCC(=O)NCCN3CCOCC3)c(Cl)cc12 | - | - | - | 16µM | 23µM | -
c1ccc(N2CCN(Cc3cccn3-c3nnc(N4CCN(C5CCCCC5)CC4)s3)CC2)cc1 | ? | - | . | - | - | .
O=c1cc(CN(Cc2ccccc2)Cc2ccccc2)c2ccccc2o1 | - | - | ? | ? | ? | -
Cc1ccccc1C(=O)NC(=S)Nc1ccc(S(=O)(=O)N(C)c2ccccc2)cc1 | - | ? | - | 23.1µM | 23.1µM | -
COc1ccc(CCC2=NCCN2C(CC(C)C)c2nc3ccccc3[nH]2)cc1 (stereo unspecified) | - | - | ? | 16µM | 21µM | ?
C=C1C(=O)CC2=C1[C@](Cc1ccc(F)cc1)(C(=O)OC)N(C(=O)c1ccccc1)C2 | - | ? | ? | 20.6µM | 18.4µM | ?
CNC(=O)c1ccccc1NC(=O)c1cccc(S(=O)(=O)N2CCCCC2)c1 | - | - | - | - | - | -
CCC(C)NCCOCCOc1ccccc1-c1ccccc1 (stereo unspecified) | - | - | ? | ? | ? | ?
COc1ccc(C2=NN3C(C2)c2ccccc2OC32C(=O)N(C)c3ccccc32)cc1 (stereo unspecified) | - | - | ? | 20.6µM | ? | ?
COc1ccc(NC(=O)CSc2c3c(nc4ccccc24)CCC3)cc1Cl | . | . | . | - | 0.58µM | .
CCc1nnc(NC(=O)C2CCN(C(=O)c3ccco3)CC2)s1 | - | - | - | - | - | -
CN(c1ccc(OCC(=O)NC2CCC(O)CC2)cc1)S(=O)(=O)c1ccc(Cl)cc1 (stereo unspecified) | - | - | - | 13µM | ? | -
CCCCn1c(NCc2ccccn2)nc2ccccc21 | 13µM | - | ? | - | ? | -
CCOC(=O)c1sc(NC(=O)CSc2nc3c(cc2C#N)CCCCCC3)c(C#N)c1C | ? | - | - | 25.9µM | 16.4µM | -[9.24 µM]
COCCNC(=O)C1CCCN(Cc2cccc(C(F)(F)F)c2)CC1 (stereo unspecified) | - | - | - | - | - | -
COc1ccc(C(=O)/C(Br)=C\C(=O)O)cc1 | . | . | . | ? | 2.7µM | .
COc1ccc(C(=O)CSc2nnc(CN3CCCCC3)n2-c2ccc(Cl)cc2)cc1OC | - | - | - | 20.6µM | ? | -
O=C(CCOc1ccc(F)cc1)Nc1nccs1 | - | - | - | - | - | -
c1ccc(-c2ccc3[nH]ccc3c2)cc1 | - | - | - | ? | ? | -
COc1ccc(CCn2c(N)c(C(=O)NCc3ccco3)c3nc4ccccc4nc32)cc1 | 6.51µM | 7.31µM | ? | 13µM | 11.6µM | ?
Fc1ccc(Oc2ccnc(Cl)n2)c(Cl)c1 | - | - | - | - | - | -
Cn1c(=O)c2[nH]c(CCCCCCCc3nc4ccccc4[nH]3)nc2n(C)c1=O | - | - | - | 13µM | 23µM | -
COc1ccc(NC(=O)CN(C)C(=O)C(Sc2ccccc2)c2ccccc2)cc1 (stereo unspecified) | - | - | - | ? | 16µM | -
COc1ccc(S(=O)(=O)N2CCOC23CCN(S(=O)(=O)c2ccc(C)cc2)CC3)cc1 | - | - | - | ? | ? | -
SMILES | KB-V1 cytotox | KB-3-1 tox | HT1080 IDH1KD tx | TDP1 cell noCPT | DT40 TDP1 CPT | HT1080NT lethal
Cc1ccc(NC(=O)COc2ccccc2)cc1S(=O)(=O)N1CCCCCC1 | - | - | - | 29.1µM | ? | -
CN(CC(=O)Nc1cccc(F)c1)C(=O)c1cc([N+](=O)[O-])ccc1N1CCCCC1 | - | - | - | 29µM | ? | -
Cc1c(Cl)cccc1NC(=O)c1ccc2nc(C(C)C)oc2c1 | . | . | . | 11.6µM | ? | .
CN1CCN(c2ncnc3c2ncn3[C@H]2CN(Cc3ccc(Cl)cc3)C[C@@H](CO)O2)CC1 | - | - | - | ? | ? | ?
COc1ccc(NC(=O)Cn2c(C)c3cnn(-c4ccccc4)c(=O)c3c2C)c(OC)c1 | - | - | . | - | - | .
CCN(CC)c1ccc(S(=O)(=O)Nc2cc(Cl)ccc2Cl)cc1NC(=S)NC(=O)C1CCCC1 | - | - | ? | ? | ? | ?
Clc1cc(Cl)cc(CN2CCSCC2)c1 | - | - | - | - | - | -
COc1ccc(S(=O)(=O)NCCc2csc(-c3cccnc3)n2)cc1 | - | - | - | - | 14.6µM | -
CCOc1cc(C(=O)Nc2ccc(S(=O)(=O)Nc3cc(OC)nc(OC)n3)cc2)cc(OCC)c1OCC | - | - | . | - | - | .
COc1ccc(NC(=O)c2ccc3[nH]c(C)c(C)c3c2)cc1 | - | - | - | - | ? | -
O=C(OC(c1ccccc1)c1nccc2ccccc12)c1cc([N+](=O)[O-])cc([N+](=O)[O-])c1 (stereo unspecified) | 8.2µM | - | - | 21µM | 15µM | -
COc1cccc(C2CCCN2Cc2nc(CCC(C)C)no2)c1 (stereo unspecified) | - | - | - | ? | ? | -
Cc1cc(Nc2ccc(F)cc2F)nc(-n2nc(C)cc2C)n1 | . | . | . | 4.6µM | 2.9µM | .
CS(=O)c1ccccc1-c1nc(-c2ccc([N+](=O)[O-])cc2)no1 (stereo unspecified) | 8.2µM | ? | - | - | - | -
Cc1cccn2c(=O)c3cc(C(=O)NCCc4ccccc4)c(=N)n(Cc4ccco4)c3nc12 | ? | - | 5.2µM | 10µM | 21µM | 6.5µM
CCCCn1cc(S(=O)(=O)c2ccc(OC)cc2)c(=O)c2cc(F)c(F)cc21 | - | - | . | ? | 18.4µM | .
CCOc1ccc(N2CC(C(=O)Nc3ccc4c(c3)OCCO4)CC2=O)cc1 (stereo unspecified) | - | 5.17µM | - | - | - | -
Cc1ccc(NC(=O)CSCC(=O)Nc2ccccc2N2CCCCC2)cc1 | ? | - | - | ? | ? | -
Cc1cccc(C(=O)N(c2ccccn2)C(C)c2ccco2)c1 (stereo unspecified) | - | - | - | ? | ? | -
O=C(NC1CCCC1)c1cccc(S(=O)(=O)N2CCOCC2)c1 | - | - | - | - | - | -
CCCS(=O)(=O)Nc1cc(-c2cn3cccc(C)c3n2)ccc1C | - | - | . | 18µM | ? | .
CCOC(=O)c1csc(NC(=O)CN2CCCCC2)n1 | - | - | - | - | - | -
O=C(Nc1nc2c(F)cccc2s1)C1CC1 | - | - | - | - | - | -
CC(=O)c1cccc(NC(=O)c2ccc3nc(C(C)C)oc3c2)c1 | . | . | . | 16.4µM | ? | .

Screening results as filed in PubChem BioAssay.
